In the supplement of paper PMC6897291:
Counter-ions that a name gives are not always drawn.

Test system: U-2932
Assay: growth inhibition by drug alone (1 - RLU/untreated control) (fraction); higher = stronger inhibition
Conditions: 177Lu-lilotomab satetraxetan 0 ug/ml
Procedure: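 U-2932 ABC-DLBCL cells were pretreated or not for 18 h with 1 ug/ml 177Lu-lilotomab satetraxetan (600 MBq/mg), washed and seeded (3000 cells/well) on 384-well plates pre-printed with the Selleck Cambridge Cancer Compound library. Viability was read by RealTime-Glo luminescence on days 3-6 after seeding. Effect = 1 - RLU/mean RLU of the 48 untreated no-drug control wells per plate; Bliss score = (M-E)/(1-Fa), with E the expected Bliss-additive effect.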

| Structure (SMILES) | growth inhibition by drug alone (10 nM, time (day): 3) | growth inhibition by drug alone (10 nM, time (day): 4) | growth inhibition by drug alone (10 nM, time (day): 5) | growth inhibition by drug alone (10 nM, time (day): 6) | growth inhibition by drug alone (1000 nM, time (day): 3) | growth inhibition by drug alone (1000 nM, time (day): 4) | growth inhibition by drug alone (1000 nM, time (day): 5) | growth inhibition by drug alone (1000 nM, time (day): 6) |
| --- | --- | --- | --- | --- | --- | --- | --- | --- |
| CC(C)C[C@H](NC(=O)CNC(=O)c1cc(Cl)ccc1Cl)B1OC(=O)C(CC(=O)O)(CC(=O)O)O1 | 0.0922 | 0.0916 | 0.0981 | -0.0316 | 0.985 | 0.984 | 0.984 | 0.984 |
| CCCC(CCC)C(=O)O [Valproic acid sodium salt (Sodium valproate)] | 0.135 | 0.0829 | -0.0268 | -0.0189 | -0.0134 | 0.0276 | -0.0122 | -0.131 |
| C=CC(=O)Nc1cccc(Oc2nc(Nc3ccc(N4CCN(C)CC4)cc3OC)ncc2Cl)c1 | -0.0921 | -0.0614 | -0.0383 | 0.12 | 0.122 | 0.0694 | 0.0278 | 0.0218 |
| CO[C@H]1/C=C\C=C(/C)C(=O)NC2=CC(=O)C(NCCN(C)C)=C(C[C@@H](C)C[C@H](OC)[C@H](O)[C@@H](C)/C=C(\C)[C@@H]1OC(N)=O)C2=O [17-DMAG HCl (Alvespimycin)] | 0.163 | 0.099 | -0.033 | -0.0727 | 0.944 | 0.979 | 0.985 | 0.986 |
| N#CCNC(=O)c1ccc(-c2ccnc(Nc3ccc(N4CCOCC4)cc3)n2)cc1 | -0.0265 | -0.0512 | -0.0373 | 0.104 | -0.161 | -0.159 | -0.134 | 0.0156 |
